To fix the notation:
B1: PhoQ; a variant is named by its letters at X, in order, P23837 (parent)
chain: MKKLLRLFFPLSLRVRFLLATAAVVLVLSLAYGMVALIGYSVSFDKTTFRLLRGESNLFYTLAKWENNKLHVELPENIDKQSPTMTLIYDENGQLLWAQRDVPWLMKMIQPDWLKSNGFHEIEADVNDTSLLLSGDHSIQQQLQEVREDDDDAEMTHSVAVNVYPATSRMPKLTIVVVDTIPVELKSSYMVWSWFIYVLSANLLLVIPLLWVAAWWSLRPIEALAKEVRELEEHNRELLNPATTRELTSLVRNLNRLLKSERERYDKYRTTLTDLTHSLKTPLXXLQXXLRSLRSEKMSVSDAEPVMLEQISRISQQIGYYLHRASMRGGTLLSRELHPVAPLLDNLTSALNKVYQRKGVNISLDISPEISFVGEQNDFVEVMGNVLDNACKYCLEFVEISARQTDEHLYIVVEDDGPGIPLSKREVIFDRGQRVDTLRPGQGVGLAVAREITEQYEGKIVAGESMLGGARMEVIFGRQHSAPKDE

The full ranking holds about 140,000 sequences; the median of “enrichment ratio after two sorts for PhoP signalling” is about 0, and the highest 2% start at about 11. The sample holds the highest values, similar sequences and a random draw of the others, so the mix is not that of the screen. Where only a bound is given, the exact number is not on record here.

Variants of B1 are the subject of the assay. The experiment in a line: enrichment ratio after two sorts for PhoP signalling (ratio (wild type AVST 3.29)); higher = more functional. The note with it: with PhoP (E. coli).
As for KIAC, the enrichment ratio is no more than 0.25. With GADV the figure was no more than 0.25; with GNVT, no more than 0.25; with LQFF, no more than 0.25.

Regarding YIPQ, the enrichment ratio is no more than 0.25.

LFCN: the enrichment ratio is no more than 0.25.

RNVA: the enrichment ratio was no more than 0.25. Take IHQN: the enrichment ratio was no more than 0.25. Consider VDDC, for which the enrichment ratio is no more than 0.25. DQCK: the enrichment ratio was no more than 0.25.

As to LVLE, the enrichment ratio is no more than 0.25. For the variant SQCN, the enrichment ratio is 10.1. Take SCCN: the enrichment ratio stood at 17.1.

In the case of VCCN, the enrichment ratio is no more than 0.25. As to LVPD, the enrichment ratio is no more than 0.25.

Consider TRFL, for which the enrichment ratio was no more than 0.25. Regarding DSSW, the enrichment ratio was no more than 0.25.

With EETG, the enrichment ratio is 3.69.

For the variant MITR, the enrichment ratio was no more than 0.25. With SGNY the figure was no more than 0.25; with SGAY, 15.2. On to SGDY, for which the enrichment ratio was no more than 0.25.

SGYI: the enrichment ratio is 2.6. For SGGY, the enrichment ratio was found to be 22.8.

SGWY: the enrichment ratio was no more than 0.25. Consider MFNP, for which the enrichment ratio is no more than 0.25. With RNKF, the enrichment ratio was no more than 0.25. Consider GSCF, for which the enrichment ratio came out at 11.5. With KSCF, the enrichment ratio was no more than 0.25. For the variant GSLY, the enrichment ratio was found to be 7.32. Take GSTI: the enrichment ratio was 12.2. As to GSWI, the enrichment ratio was no more than 0.25.

As for GSHF, the enrichment ratio is no more than 0.25. Consider MERP, for which the enrichment ratio was no more than 0.25. Regarding VWLN, the enrichment ratio is no more than 0.25. In the case of DNMN, the enrichment ratio is no more than 0.25. As for NALK, the enrichment ratio is no more than 0.25. YTLK: the enrichment ratio is no more than 0.25.

In the case of ATLK, the enrichment ratio turned out to be 17.

In the case of ATLA, the enrichment ratio is 9.51. KALK: the enrichment ratio was no more than 0.25. Turning to AAAT, the enrichment ratio was no more than 0.25. For the variant AAMK, the enrichment ratio is 35.5. On to AIMK, for which the enrichment ratio was no more than 0.25. Turning to AALT, the enrichment ratio turned out to be 11.9. As to NAMK, the enrichment ratio is no more than 0.25.

Consider AALA, for which the enrichment ratio was found to be 7.36. For AALK, the enrichment ratio came out at 12. HSVK: the enrichment ratio was no more than 0.25.

In the case of TFLL, the enrichment ratio is 3.21. As to PAYK, the enrichment ratio is no more than 0.25.

As to PNPY, the enrichment ratio is no more than 0.25. On to GVVL, for which the enrichment ratio was determined as 1.14.

Consider FWES, for which the enrichment ratio was no more than 0.25. With MFHN the figure was no more than 0.25; with VGKH, no more than 0.25; with TSNW, no more than 0.25. Turning to TSNT, the enrichment ratio was 11.9.

Turning to KSNT, the enrichment ratio was no more than 0.25. On to TSNY, for which the enrichment ratio is 8.01. In the case of TSAT, the enrichment ratio is 11.6.

On to NSAT, for which the enrichment ratio is no more than 0.25.

As for KSAT, the enrichment ratio is no more than 0.25. Consider KSNS, for which the enrichment ratio is no more than 0.25. Consider TSNS, for which the enrichment ratio came to 12.8. For the variant GLRK, the enrichment ratio is no more than 0.25. In the case of FLKG, the enrichment ratio came to 0.285. With GCSH the figure was no more than 0.25. On to AATM, for which the enrichment ratio was determined as 0.767.

Regarding RWIC, the enrichment ratio was no more than 0.25.

Regarding FLKL, the enrichment ratio was no more than 0.25. The same measure for GIVG: 10.4. In the case of GILN, the enrichment ratio came out at 10.6.

Take GICN: the enrichment ratio turned out to be 13.8. For the variant GNCS, the enrichment ratio was determined as 7.94. With GICP, the enrichment ratio was no more than 0.25. In the case of GNCN, the enrichment ratio was no more than 0.25. With GICA, the enrichment ratio came out at 11.2. In the case of GICS, the enrichment ratio was 11.2. On to GICI, for which the enrichment ratio came to 7.05. For the variant GNCA, the enrichment ratio was determined as 9.24.

Regarding GNCG, the enrichment ratio was no more than 0.25.

Regarding GICG, the enrichment ratio is 15.9. Take CLFS: the enrichment ratio was no more than 0.25. With WHNW the figure was no more than 0.25; with WMSA, no more than 0.25; with HCSR, no more than 0.25. For TYDS, the enrichment ratio was no more than 0.25.

On to MLEL, for which the enrichment ratio was no more than 0.25. GVAN: the enrichment ratio was no more than 0.25. In the case of MVAV, the enrichment ratio is 11.4.

On to MVWN, for which the enrichment ratio is 13.3. With MVPY the figure was no more than 0.25; with MVPA, no more than 0.25; with MVYK, 17.6.

For MVAN, the enrichment ratio was determined as 15.8. The same measure for MVYD: no more than 0.25; for MVNL: no more than 0.25. As to MVYI, the enrichment ratio was no more than 0.25. As to MVHV, the enrichment ratio is no more than 0.25. On to MVIV, for which the enrichment ratio was no more than 0.25.

Turning to GDLC, the enrichment ratio turned out to be 1.96. For LWEG, the enrichment ratio is no more than 0.25. RTKT: the enrichment ratio was no more than 0.25.

As for QLML, the enrichment ratio was no more than 0.25. For the variant KICA, the enrichment ratio is no more than 0.25. As for LLMY, the enrichment ratio was no more than 0.25. As to FMIW, the enrichment ratio is no more than 0.25. For YMVF, the enrichment ratio was no more than 0.25. With NLLC the figure was no more than 0.25.

Regarding MVAG, the enrichment ratio came to 12.7.

Take MVTG: the enrichment ratio is no more than 0.25.

As for MVMG, the enrichment ratio was 1.65. As to LDKC, the enrichment ratio was no more than 0.25. With PPTY, the enrichment ratio is no more than 0.25. The same measure for TEIH: 11.4; for TEES: no more than 0.25. For the variant TEGH, the enrichment ratio turned out to be 18.1.

Regarding HPYH, the enrichment ratio is no more than 0.25. HPGH: the enrichment ratio is no more than 0.25.

As for TETH, the enrichment ratio stood at 10.3. With VEIH the figure was no more than 0.25. The same measure for NESH: no more than 0.25; for TESH: 32.2; for QEIH: no more than 0.25. Take TEYH: the enrichment ratio came out at 20.6.

Take TEGP: the enrichment ratio is no more than 0.25. Turning to DYRT, the enrichment ratio was no more than 0.25. NIFH: the enrichment ratio is no more than 0.25.

Take YEYG: the enrichment ratio was no more than 0.25. MMTM: the enrichment ratio was 10.9.

For KSWM, the enrichment ratio is no more than 0.25. With TSAM, the enrichment ratio turned out to be 13.8. With MMWM, the enrichment ratio was no more than 0.25. Consider TSTM, for which the enrichment ratio worked out at 25.6.

Consider KSAM, for which the enrichment ratio is no more than 0.25. For the variant TSGM, the enrichment ratio is 19.2.

As for TSWM, the enrichment ratio was determined as 16.2. In the case of NVTM, the enrichment ratio was no more than 0.25. With NSAM the figure was no more than 0.25; with MMGM, 1.99.

As for KSGM, the enrichment ratio is no more than 0.25.

With HFPI, the enrichment ratio is no more than 0.25.

For the variant TFKM, the enrichment ratio is no more than 0.25.

As to INVC, the enrichment ratio is no more than 0.25. On to KVGI, for which the enrichment ratio is no more than 0.25. Regarding GLDQ, the enrichment ratio was no more than 0.25. The same measure for DESQ: no more than 0.25; for RFAC: no more than 0.25. For the variant STGF, the enrichment ratio is 11.4. The same measure for STMF: 11.1; for SEMF: 20.6. As for STHF, the enrichment ratio was no more than 0.25.

The values are drawn from a collection of fitness landscapes (doi:10.1126/science.1257360).
